# Reference: the OligoGym collection
# Biological target: EPAS1
# Experiment: pooled miR-30 sensor sort-seq; sequence = guide strand
# Conditions: shRNA
row,Sequence,sensor-assay potency score (higher = more potent)
1,TTGCTCTTCATACTCCAGCTGT,-0.454
2,TAGAACACCTCCGTCTCCTTGC,0.306
3,TTGTGTGTTCGCAGGAAGCTGA,-0.595

# Biological target: EPB41
# Experiment: as above
# Conditions: shRNA
row,Sequence,sensor-assay potency score (higher = more potent)
1,ATAATTTCTTAGCTGCTCGGTA,-0.474
2,TAGAATAATCTTGAAAGTCTGA,0.113
3,TTCTTTGCCTTCTTCCTCGGAC,-0.102
4,TTGATCTCCTCTTGACTCTTGT,0.588
5,TTGACAAGATTCCTCCTGCTGA,-0.541
6,TTGGTCACTGACATGTCTGGGT,-0.161
7,TTAGCTGCTCGGTAACTGGGAA,-0.397
8,TTCTGGGTCGTAGTCTCCCAGT,-1.42
9,TTATGTCTTCTGTTAACTGTGC,-0.0684
10,TTTACTTGCTGTACGCTCGAAG,0.135
11,TAGCTTGCCTGGTCTGAGCTTG,-0.0306
12,TTGAACAATTCTGATATCCTAA,-0.113
13,TTCATAAACTGTGTCATCCAAC,-0.828
14,TTTACTTCTATTTTGGAGCACT,-0.574
15,TTGACTCTTGTCTAAATCCTCC,-0.522
16,TAAAACTTTACATTAAATGTAA,-0.313
17,TTTTTCAGCTCACTGATGCTGG,0.147
18,TGTTTGACAAGATTCCTCCTGC,0.721
19,TATCTTGTTATGTCTTCTGTTA,-0.573
20,ATCTTCTCTGAGTTCTTCCTGA,-0.459
21,TTTGATCTCCTCTTGACTCTTG,0.604
22,TAGAGCACTAGCTTGCCTGGTC,0.107
23,TTTGTAGAAACAACCAGCCTGG,0.246

# Biological target: EPC2
# Experiment: as above
# Conditions: shRNA
row,Sequence,sensor-assay potency score (higher = more potent)
1,TTCTTGAAGTGTTACAAGCTGA,-0.486
2,TTGCTGTTTCTGCTGAAGCTGG,-1.06
3,TTGAGGTACATTCTTCACTATC,-1.27
4,TTTCTCTAAACACTTGCTGTGC,-0.595
5,TTGCATCTGAACTAACTGCTGC,0.128
6,TTCTTCACTATCACTGTCCTGT,0.612
7,TAGTTTTACATTCTTGAACTTT,-0.105
8,TATAACTCTTTTTCTGATCTAC,0.207
9,TTAATTTCCATCTTTCTGTTAA,-0.679
10,TTAAGTGCAATAATTCTCGTTT,0.497
11,TTTTTCTCTAAACACTTGCTGT,-0.823
12,TTATTGTTCACAGTCTGCCCTG,-0.344
